Reference: PubChem BioAssay (EPA / NIEHS)
Several values for one entry are separate records, joined by “and”; a condition that tells them apart may be missing. Identical values can stand only once. Records with an inconclusive call do not appear. Where a structure was tested more than once in an assay, its records may differ in their call. Activity calls are given as the source filed them. The calls were made as follows: active = hit-call score of the fitted dose curve at least 0.9, where 1 is the maximum; inconclusive = response in the unintended direction; inactive = score below 0.9.

Key:
[1] = ATG_XTT_Cytotoxicity: Cytotoxicity Assessment in the Attagene TRANS-FACTORIAL HepG2 Assay (AID 2283584)
Summary of the method: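 HepG2 cells transiently transfected with GAL4-UAS multiple reporter units, dosed 24 h; cytotoxicity read by XTT as loss of signal versus DMSO baseline.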

[2] = TOX21_p53_BLA_p2_viability: Viability Assessment in the Tox21 HCT-116 p53 Agonism Beta-lactamase Assay, Phase 2 (AID 2283591);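 also: compound exposure lasted 16 h at 37 °C; actives lower the ATP signal meaning cytotoxicity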
Summary of the method: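 Cytotoxicity readout: CellTiter-Glo ATP luminescence, 30 min at room temperature, after the beta-lactamase read. Cells were HCT116 exposed 16 h at 37C to compounds pin-transferred at 217-fold dilution from DMSO stocks.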

[3] = biological target: Cellular tumor antigen p53 (Homo sapiens) (UniProt P04637); experiment: TOX21_p53_BLA_p2_ratio: Tox21 HCT-116 p53 Agonism Beta-lactamase Assay, Ratio, Phase 2 (AID 2283592)
Summary of the method: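 HCT-116 cells with p53-responsive beta-lactamase reporter, 4000 cells/well, preincubated 5 h, then compound in DMSO (217-fold dilution) for 16 h at 37C. CCF4-AM substrate 2 h at room temperature; 460/530 nm emission ratio fitted upward versus DMSO.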

[4] = TOX21_p53_BLA_p4_viability: Viability Assessment in the Tox21 HCT-116 p53 Agonism Beta-lactamase Assay, Phase 4 (AID 2283597);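 also: hits lower the luminescence signal meaning cytotoxicity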
Summary of the method: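 HCT-116 p53-bla cells, 4000/well, dosed after 5 h attachment and incubated 16 h at 37 °C, 5% CO2. Viability from CellTiter-Glo ATP luminescence after 30 min at room temperature, taken after the beta-lactamase read; loss of signal indicates cytotoxicity.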

[5] = biological target: Cellular tumor antigen p53 (Homo sapiens) (UniProt P04637); experiment: TOX21_p53_BLA_p5_ratio: Tox21 HCT-116 p53 Agonism Beta-lactamase Assay, Ratio, Phase 5 (AID 2283599)
Summary of the method: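 Beta-lactamase reporter ratio (blue 460 nm over green 530 nm, 405 nm excitation) after 2 h CCF4-AM loading, in HCT-116 cells exposed 16 h at 37 C to compounds pinned at 217-fold dilution. Increases relative to DMSO baseline scored.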

[6] = TOX21_p53_BLA_p5_viability: Viability Assessment in the Tox21 HCT-116 p53 Agonism Beta-lactamase Assay, Phase 5 (AID 2283600)
Summary of the method: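 HCT-116 p53 beta-lactamase reporter cells, 4000/well, were exposed to compound (pin transfer, 217-fold dilution) for 16 hours at 37C. Cellular ATP was read by CellTiter-Glo luminescence after 30 min at room temperature.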

[7] = biological target: Cellular tumor antigen p53 (Homo sapiens) (UniProt P04637); experiment: TOX21_p53_BLA_p4_ratio: Tox21 HCT-116 p53 Agonism Beta-lactamase Assay, Ratio, Phase 4 (AID 2283601)
Summary of the method: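 Signal is the blue/green (460nm/530nm) ratio of cleaved versus uncleaved CCF4-AM substrate, read after 2 h substrate loading. Cells were HCT116 carrying the p53-responsive beta-lactamase reporter, dosed 16 h at 37C, 5% CO2; CellTiter-Glo measured in parallel.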

[8] = biological target: Cellular tumor antigen p53 (Homo sapiens) (UniProt P04637); experiment: TOX21_p53_BLA_p3_ratio: Tox21 HCT-116 p53 Agonism Beta-lactamase Assay, Ratio, Phase 3 (AID 2283596)
Summary of the method: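 HCT116 p53-bla cells (4000/well) given compound in DMSO (217-fold dilution) after 5 h, incubated 16 h at 37C. CCF4-AM substrate 2 h at room temperature; 460/530 nm emission ratio, gain fitted against DMSO.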

[9] = TOX21_p53_BLA_p3_viability: Viability Assessment in the Tox21 HCT-116 p53 Agonism Beta-lactamase Assay, Phase 3 (AID 2283593);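 also: cells exposed to compound for 16 h before reading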
Summary of the method: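 Cellular ATP was quantified by CellTiter-Glo luminescence, read after 30 min at room temperature. Beforehand, HCT116 cells (4000/well) received compound 5 h post-seeding, 217-fold diluted from DMSO, then incubated 16 h at 37C.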

Sequence of Cellular tumor antigen p53 (Homo sapiens) (P04637 whole entry, looked up): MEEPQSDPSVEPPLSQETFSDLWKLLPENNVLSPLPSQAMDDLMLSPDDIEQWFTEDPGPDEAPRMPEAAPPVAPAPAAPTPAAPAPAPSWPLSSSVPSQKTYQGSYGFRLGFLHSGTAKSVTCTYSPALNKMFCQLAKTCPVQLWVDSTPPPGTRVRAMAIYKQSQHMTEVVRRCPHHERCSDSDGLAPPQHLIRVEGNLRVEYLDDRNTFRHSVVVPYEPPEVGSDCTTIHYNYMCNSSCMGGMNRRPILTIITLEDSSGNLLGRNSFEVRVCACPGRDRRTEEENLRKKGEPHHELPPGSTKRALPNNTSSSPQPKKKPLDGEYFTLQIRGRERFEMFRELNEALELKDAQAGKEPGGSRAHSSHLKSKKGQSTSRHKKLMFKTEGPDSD

CC(C)=CCC/C(C)=C/COC=O
outcome [1]: inactive | outcome [2]: inactive | outcome [3]: inactive | outcome [4]: inactive | outcome [5]: inactive | outcome [6]: inactive | outcome [7]: inactive

CCC(=O)OCCC(C)CCC=C(C)C (stereo unspecified)
outcome [1]: inactive | outcome [2]: inactive | outcome [3]: inactive | outcome [8]: inactive | outcome [4]: inactive | outcome [5]: inactive | outcome [6]: inactive

CCCCO
outcome [1]: inactive | outcome [2]: inactive | outcome [3]: inactive | outcome [8]: inactive | outcome [4]: inactive | outcome [5]: inactive | outcome [6]: inactive | outcome [7]: inactive

CC1CCC2CC1C2(C)C (stereo unspecified)
outcome [1]: inactive | outcome [2]: inactive | outcome [3]: inactive | outcome [8]: inactive | outcome [5]: inactive | outcome [6]: inactive

CCCCCCCCCCCCCCCCCC(=O)OCC(CC)CCCC (stereo unspecified)
outcome [1]: inactive | outcome [2]: inactive | outcome [3]: inactive | outcome [4]: inactive | outcome [5]: inactive | outcome [7]: inactive

CCCCCC=CCC(=O)OC
outcome [1]: inactive | outcome [2]: inactive | outcome [9]: inactive | outcome [8]: inactive | outcome [6]: inactive

CC(=O)C(C)=O
outcome [1]: inactive | outcome [2]: inactive | outcome [3]: inactive | outcome [9]: inactive | outcome [4]: inactive | outcome [6]: inactive | outcome [7]: inactive

Nc1cc([N+](=O)[O-])ccc1O
outcome [1]: inactive | outcome [2]: inactive | outcome [3]: inactive | outcome [8]: inactive | outcome [4]: inactive | outcome [5]: inactive | outcome [6]: inactive | outcome [7]: inactive

BrC1CCC(Br)C(Br)CCC(Br)C(Br)CCC1Br (stereo unspecified)
outcome [1]: inactive | AC50 [2]: 18.1 µM (active) and 18.2 µM (active) | AC50 [3]: 53.1 µM (active) and 45.9 µM (active) | AC50 [8]: 65.6 µM (active) and 38.4 µM (active) | AC50 [4]: 40.1 µM (active) and 19.6 µM (active) | outcome [5]: inactive | outcome [6]: inactive | AC50 [7]: 63.7 µM (active) and 50.3 µM (active)

CC1(CO)CN(c2ccccc2)NC1=O (stereo unspecified)
outcome [1]: inactive | outcome [2]: inactive | outcome [3]: inactive | outcome [8]: inactive | outcome [4]: inactive | outcome [5]: inactive

CCCCCCCCCCC(CO)CCCCCCCC (stereo unspecified)
outcome [1]: inactive | outcome [2]: inactive | outcome [3]: inactive | outcome [9]: inactive | outcome [6]: inactive | outcome [7]: inactive

COCCOCCOCCOCCOCCO
outcome [1]: inactive | outcome [3]: inactive | outcome [9]: inactive | outcome [8]: inactive | outcome [5]: inactive | outcome [7]: inactive

COC(=O)c1ccc(C)cc1
outcome [1]: inactive | outcome [3]: inactive | outcome [9]: inactive | AC50 [8]: 0.353 nM (active) | outcome [8]: inactive | outcome [4]: inactive | outcome [5]: inactive | outcome [6]: inactive | AC50 [7]: 0.134 nM (active) | outcome [7]: inactive

CC(C)(N)CO
outcome [1]: inactive | outcome [3]: inactive | outcome [9]: inactive | outcome [8]: inactive | outcome [4]: inactive | outcome [5]: inactive | outcome [6]: inactive | outcome [7]: inactive

CC(=O)[O][Al][O]C(C)=O
outcome [1]: inactive | outcome [2]: inactive | outcome [4]: inactive | outcome [6]: inactive

NCCOCCO
outcome [1]: inactive | outcome [3]: inactive | outcome [9]: inactive | outcome [8]: inactive | outcome [4]: inactive | outcome [5]: inactive | outcome [7]: inactive

CCc1ccc(C=O)cc1
outcome [1]: inactive | outcome [3]: inactive | outcome [9]: inactive | outcome [8]: inactive | outcome [6]: inactive

CC(=O)c1c(C)cc(C(C)(C)C)cc1C
outcome [1]: inactive | outcome [3]: inactive | outcome [9]: inactive | outcome [4]: inactive | outcome [5]: inactive | outcome [6]: inactive | outcome [7]: inactive

Cc1ccc2ccccc2n1
outcome [1]: inactive | outcome [3]: inactive | outcome [9]: inactive | outcome [8]: inactive | outcome [5]: inactive | outcome [6]: inactive | outcome [7]: inactive

COc1ccc(NC(=O)CC(C)=O)cc1
outcome [1]: inactive | outcome [3]: inactive | outcome [9]: inactive | outcome [8]: inactive | outcome [4]: inactive | outcome [5]: inactive | outcome [6]: inactive | outcome [7]: inactive

CCC(=O)/C=C/C1C(C)=CCCC1(C)C (stereo unspecified)
outcome [1]: inactive | outcome [3]: inactive | outcome [9]: inactive | outcome [8]: inactive | outcome [5]: inactive | outcome [7]: inactive

C/C=C(\C)C(=O)OCc1ccccc1
outcome [1]: inactive | outcome [3]: inactive | outcome [9]: inactive | outcome [8]: inactive | outcome [4]: inactive | outcome [6]: inactive | outcome [7]: inactive

CCCc1ccccc1O
outcome [1]: inactive | outcome [3]: inactive | outcome [9]: inactive | outcome [8]: inactive | outcome [5]: inactive | outcome [6]: inactive | outcome [7]: inactive
